Source: PubChem
GPR7 antagonist: GPR7 receptor antagonists, primary screen, cell-based, fluorescence, single concentration. inhibition, % at 4.4 µM. 290,000 tested, 1.1% active. GPR7-expressing cells, fluorescence antagonist assay. AID 1861, 2009; in the data active means inhibition above about 16%, passing the limit was not always enough;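 further: cells stimulated with the agonist NPW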
Target sequence (P48145 whole entry, looked up): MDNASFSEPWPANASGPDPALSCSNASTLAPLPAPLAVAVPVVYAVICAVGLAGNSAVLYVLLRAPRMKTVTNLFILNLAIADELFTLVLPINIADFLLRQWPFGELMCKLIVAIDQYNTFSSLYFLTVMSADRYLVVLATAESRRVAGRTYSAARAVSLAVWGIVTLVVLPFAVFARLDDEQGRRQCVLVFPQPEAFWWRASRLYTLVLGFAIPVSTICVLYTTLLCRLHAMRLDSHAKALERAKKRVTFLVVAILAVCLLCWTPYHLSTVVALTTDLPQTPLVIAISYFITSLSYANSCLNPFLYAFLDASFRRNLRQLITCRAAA
KLF5 inhibitor: KLF5 expression inhibitors, primary screen, DLD-1 cells, luminescence; 290,000 tested, 0.23% active; inhibition, % at 5 µM; DLD-1 KLF5 promoter-luciferase reporter;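 active means inhibition above a per-plate limit of that plate's mean compound inhibition plus 3 SD, cut at about 60% in these data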;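 further: higher means less KLF5 promoter-driven luciferase light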
IEC-6 tox-1: cytotoxicity in IEC-6 intestinal epithelial cells, primary screen, cytotoxicity control for KLF5 inhibitor project, cell-based, luminescence | IEC-6 cytotoxicity, luminescence viability | inhibition, % at 5 µM | 290,000 tested, 0.78% active | AID 1825, 2009; in the data active means inhibition above about 22%
BaF3 tox: parental Ba/F3 cell viability inhibition, counter-screen for JAK2V617F inhibitor project, murine pro-B, CellTiter-Glo luminescence; 220,000 tested, 1.1% active; CellTiter-Glo ATP luminescence; inhibition, % at 5.6 µM;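 active means inhibition above a per-campaign cutoff, the mean inhibition of all tested compounds plus 3 SD, cut at about 27% in these data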
FID counter: compounds displacing fluorescent DNA intercalator, primary screen, artefact control for HCV NS3 helicase inhibitor project, biochemical, FID fluorescence. DNA fluorescent intercalator displacement. inhibition, % at 7.9 µM. 290,000 tested, 0.17% active. AID 1845, 2009; in the data active means inhibition above about 37%;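 further: higher means more ethidium bromide displaced from hairpin DNA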
Ba/F3 V617F tox: reduced viability of JAK2V617F-dependent Ba/F3 cells, primary screen, JAK2V617F inhibitor project, cell-based, Ba/F3 EpoR-JAK2V617F, luminescence; ATP luminescence; inhibition, % at 5.6 µM; 220,000 tested, 1.1% active;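 active means inhibition above the campaign mean plus 3 SD over all tested compounds, cut at about 24% in these data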;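 further: cytokine-independent growth of Ba/F3 cells driven by EpoR plus mutant JAK2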
BaF3 parental 2: parental Ba/F3 cell viability inhibition, counter-screen for JAK2V617F inhibitor project, murine pro-B, CellTiter-Glo luminescence; shares compounds with Ba/F3 V617F tox; cells kept alive by added IL-3; inhibition, % at 5.6 µM; 580 tested, 31% active;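 active means cell growth inhibition above the hit limit set in the earlier mutant JAK2 cell screen, cut at about 27% in these data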
JAK2V617F conf: viability loss in Ba/F3 EpoR-JAK2V617F cells, confirmation, JAK2V617F inhibitor project, cell-based, luminescence, triplicate; inhibition, % at 5.6 µM; CellTiter-Glo luminescence; 580 tested, 66% active; shares compounds with Ba/F3 V617F tox; AID 1521, 2009;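 active means mean inhibition above the hit cutoff derived in the earlier primary screen, cut at about 25% in these data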;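 further: higher means lower luminescence from reduced cell ATP and viability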
KLF5 inh confirm: KLF5 expression inhibitors, confirmation, DLD-1 cells, luminescence | 610 tested, 79% active | DLD-1 KLF5 promoter firefly luciferase reporter | inhibition, % at 4 µM | AID 1834, 2009 | shares compounds with KLF5 inhibitor;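 active means inhibition above a set limit taken from the earlier primary screen, cut at about 63% in these data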
IEC-6 tox-2: cytotoxicity in rat IEC-6 cells, cytotoxicity control for KLF5 inhibitor project, cell-based, luminescence, triplicate. shares compounds with KLF5 inhibitor. IEC-6 rat intestinal cells, viability luminescence. inhibition, % at 4 µM. 610 tested, 56% active. AID 1905, 2009; in the data active means inhibition above about 23%;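 further: cells exposed to compounds for 48 hours before viability read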
Numbers stand for hits; i = inactive; nt = not tested or not shown. This is a sample that favours compounds with a hit; in the whole collection about 2.6% have one here.

SMILES | GPR7 antagonist | KLF5 inhibitor | IEC-6 tox-1 | BaF3 tox | FID counter | Ba/F3 V617F tox | BaF3 parental 2 | JAK2V617F conf | others
COc1ccc(-c2cc3nc(C)n(N)c(=O)c3s2)cc1 | i | 96 | i | i | i | 41 | 56 | 40 | KLF5 inh confirm=109;IEC-6 tox-2=36
O=C(O)c1cccc(NC(=S)NC(NC(=O)c2cccc([N+](=O)[O-])c2)C(Cl)(Cl)Cl)c1 (configuration not stated) | i | i | i | i | i | i | nt | nt
O=C(Nc1ccccc1C(=O)O)c1ccc(Br)o1 | i | i | i | i | i | 24 | i | i
CCOc1ccc(-c2nnc(-c3ccccc3)n2-c2ccccc2)cc1 | i | i | i | i | i | i | nt | nt
Cc1noc(NS(=O)(=O)c2ccc(NC(=O)c3ccc(OC(C)C)cc3)cc2)c1C | i | i | i | i | i | i | nt | nt
COCCNC(=O)CN(C(=O)c1ccc(N2CCCC2)nc1)c1ccccc1 | 25 | i | i | i | i | 64 | i | i
CC(=O)n1cc(N(C(=O)CCl)c2ccccc2)c2ccccc21 | i | i | i | i | i | 95.9 | 98.1 | 99.4
COC(=O)CSC1=C(C#N)C(c2ccc(C)o2)CC(=O)N1 (configuration not stated) | i | i | i | 43 | i | i | nt | nt
CCCCN1CN(Cc2ccccc2)CNC1=S | i | i | i | i | i | 41 | i | i
COC(=O)c1ccc(N2C(=O)CC(N3CCN(c4ccccc4)CC3)C2=O)cc1 (configuration not stated) | 19.0 | i | i | i | i | i | nt | nt
C=CCOc1c(Br)cc(/C=N/Nc2ccc(C(=O)O)cc2)cc1OCC | i | i | 39 | i | i | i | nt | nt
CCN(CC)S(=O)(=O)c1ccc(N/N=C/c2ccc(O)cc2O)nc1 | i | 72 | i | i | i | 50 | 83 | 93 | KLF5 inh confirm=81;IEC-6 tox-2=i
CCCCCOc1ccc(CN2CCOCC2)cc1Cl | i | i | i | i | i | i | nt | nt
CCCc1cc(=O)[nH]c(SCC(=O)N(CC)Cc2ccccc2)n1 | i | i | i | i | i | i | nt | nt
CCC(C)C(=O)Nc1cc(C(=O)OC)ccc1C(=O)OC (configuration not stated) | i | i | i | i | i | i | nt | nt
CCn1c(=O)c2cc(S(=O)(=O)NCCOc3ccccc3)ccc2n(CC)c1=O | i | i | i | i | i | i | nt | nt
COc1ccc(NC(=O)/C(C#N)=C\c2cc(C)n(-c3ccc4c(c3)OCO4)c2C)cc1 | i | i | i | i | i | 29.7 | 72.9 | 92.6
O=C(Nn1c(-c2ccc(Br)cc2)nc2ccccc2c1=O)c1ccncc1 | i | i | i | i | i | i | nt | nt
Cc1cccc(Nc2nc(NCc3ccco3)c3ccccc3n2)c1 | i | i | i | i | i | 32.6 | 49.5 | 52.5
CCCCNC(=O)NC1(C(F)(F)F)Oc2ccccc2O1 | i | i | i | i | i | i | nt | nt
CC(=O)n1cc(N(C(=O)CCl)c2ccc([N+](=O)[O-])cc2)c2ccccc21 | 20.9 | i | i | i | i | 63.0 | 46.2 | 100.0
CC(=O)C1=C(O)CC(C)(C)CC1=NCCc1nc2ccccc2[nH]1 | i | i | i | i | i | 102 | i | i
COc1ccc(-c2csc(N3CCN(c4cc(C)nc5ccccc45)CC3)n2)cc1OC | i | i | i | i | i | i | nt | nt
O=C(c1cnc2ccc3ccccc3c2c1)c1cc(F)ccc1O | i | i | i | i | i | 26 | i | 39
